Data reported in PubChem BioAssay (EPA / NIEHS).
Results filed as inconclusive are left out. Activity calls are given as the source filed them. The calls were made as follows, unless noted: active = hit-call score of the fitted dose curve at least 0.9, where 1 is the maximum; inactive = score below 0.9.

These compounds were tested against Nuclear receptor subfamily 4 group A member 2 (Homo sapiens) (UniProt P43354) (assay: ATG_NURR1_TRANS: Attagene TRANS-FACTORIAL HepG2 Assay for human Nuclear Receptor Related Protein 1 (NURR1) (AID 2282985; active = hit-call score of the fitted dose curve at least 0.9, where 1 is the maximum)). Conditions: HepG2 Attagene TRANS reporter, mRNA readout.
Outline: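 Chimeric NR-Gal4 proteins were expressed in human HepG2 cells bearing GAL4-UAS reporter units, and induced reporter mRNA was quantified 24 h post-dosing by RT-PCR and capillary electrophoresis.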

Nuclear receptor subfamily 4 group A member 2 (Homo sapiens), sequence (P43354 whole entry, looked up, the tested form may be a part): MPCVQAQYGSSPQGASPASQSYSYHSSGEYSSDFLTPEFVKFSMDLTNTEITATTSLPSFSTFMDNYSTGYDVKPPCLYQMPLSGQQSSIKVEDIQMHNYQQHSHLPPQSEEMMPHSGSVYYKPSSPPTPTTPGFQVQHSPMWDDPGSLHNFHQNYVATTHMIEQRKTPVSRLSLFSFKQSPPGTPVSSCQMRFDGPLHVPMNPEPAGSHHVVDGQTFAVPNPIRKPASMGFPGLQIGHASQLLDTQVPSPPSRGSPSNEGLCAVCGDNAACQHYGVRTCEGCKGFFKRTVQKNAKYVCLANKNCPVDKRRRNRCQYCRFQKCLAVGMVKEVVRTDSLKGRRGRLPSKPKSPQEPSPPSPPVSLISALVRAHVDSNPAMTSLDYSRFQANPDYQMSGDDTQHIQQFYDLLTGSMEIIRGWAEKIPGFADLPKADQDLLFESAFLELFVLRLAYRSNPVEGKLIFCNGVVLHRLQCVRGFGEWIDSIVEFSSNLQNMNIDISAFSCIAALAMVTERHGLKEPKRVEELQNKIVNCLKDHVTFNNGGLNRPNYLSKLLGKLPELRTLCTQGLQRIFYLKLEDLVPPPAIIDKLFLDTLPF

Row | Structure (SMILES) | outcome
1 | CSc1nnc(C(C)(C)C)c(=O)n1N | inactive
2 | S=C1NCCN1 | inactive
3 | O=c1ccc(=O)[nH][nH]1 | inactive
4 | CCOP(=S)(OCC)Oc1cc(C)nc(C(C)C)n1 | inactive
5 | CC(Oc1cccc(Cl)c1)C(=O)O (stereo not given) | inactive
6 | CSc1nc(NC(C)C)nc(NC(C)C)n1 | inactive
7 | CCC(CC)Nc1c([N+](=O)[O-])cc(C)c(C)c1[N+](=O)[O-] | inactive
8 | CN(C)NC(=O)CCC(=O)O | inactive
9 | Cc1cc(C2CC2)nc(Nc2ccccc2)n1 | inactive
10 | C#CC(C)(C)NC(=O)c1cc(Cl)cc(Cl)c1 | inactive
11 | CC(=NC#N)N(C)Cc1ccc(Cl)nc1 | inactive
12 | CCOP(=S)(OCC)Oc1ccc([N+](=O)[O-])cc1 | inactive
13 | CCCOc1nn(C(=O)NS(=O)(=O)c2ccccc2C(=O)OC)c(=O)n1C | inactive
14 | CCCSP(=O)(OCC)Oc1ccc(Br)cc1Cl (stereo not given) | inactive
15 | FC(F)C(F)(F)OCC(Cn1cncn1)c1ccc(Cl)cc1Cl (stereo not given) | inactive
16 | C[Si](Cn1cncn1)(c1ccc(F)cc1)c1ccc(F)cc1 | inactive
17 | CC(C)N(C(=O)SCC(Cl)=C(Cl)Cl)C(C)C | inactive
18 | CCNc1nc(Cl)nc(NC(C)(C)C#N)n1 | inactive
19 | C[N+]1(C)CCCCC1 | inactive
20 | CCOP(=O)(OCC)Oc1cc(C)nc(C(C)C)n1 | inactive
21 | CC(C1CC1)C(O)(Cn1cncn1)c1ccc(Cl)cc1 (stereo not given) | inactive

Each compound was assayed against Transcriptional activator Myb (Homo sapiens) (UniProt P10242) (assay: ATG_Myb_CIS: Attagene CIS-FACTORIAL HepG2 Assay for human Myeloblastosis (Myb) Proto-Oncogene Transcription Factor (AID 2282986)). Conditions: HepG2 Attagene CIS-FACTORIAL Myb reporter transcription; actives raise or lower the signal.
Outline: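 Transiently transfected HepG2 cells, treated 24 h. Reporter mRNA quantified by RT-PCR/capillary electrophoresis; bidirectional fit relative to DMSO.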

Transcriptional activator Myb (Homo sapiens), sequence (P10242 whole entry, looked up): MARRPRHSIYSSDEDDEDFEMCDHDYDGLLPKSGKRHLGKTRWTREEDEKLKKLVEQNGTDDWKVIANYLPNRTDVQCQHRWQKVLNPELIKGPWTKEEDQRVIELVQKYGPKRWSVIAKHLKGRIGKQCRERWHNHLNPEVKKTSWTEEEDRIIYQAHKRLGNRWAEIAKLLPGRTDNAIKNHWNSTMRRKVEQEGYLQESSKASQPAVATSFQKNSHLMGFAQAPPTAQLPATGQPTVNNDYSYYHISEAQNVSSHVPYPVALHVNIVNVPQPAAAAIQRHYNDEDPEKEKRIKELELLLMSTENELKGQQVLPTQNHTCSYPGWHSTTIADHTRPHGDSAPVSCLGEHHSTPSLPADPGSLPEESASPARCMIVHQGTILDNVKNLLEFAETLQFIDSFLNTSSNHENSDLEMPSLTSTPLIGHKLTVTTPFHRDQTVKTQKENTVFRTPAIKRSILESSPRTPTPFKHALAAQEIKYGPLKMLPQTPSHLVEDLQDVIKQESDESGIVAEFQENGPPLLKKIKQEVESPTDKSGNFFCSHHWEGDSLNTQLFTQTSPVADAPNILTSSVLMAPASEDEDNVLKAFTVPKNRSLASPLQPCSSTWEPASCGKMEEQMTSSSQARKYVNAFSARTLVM

Row | Structure (SMILES) | outcome
22 | COP(=O)(NC(C)=O)SC (stereo not given) | inactive
23 | CC(Oc1cccc(Cl)c1)C(=O)O (stereo not given) | inactive
24 | CCOP(=S)(OCC)SCCSCC | inactive
25 | CSc1nc(NC(C)C)nc(NC(C)C)n1 | inactive
26 | CCC(CC)Nc1c([N+](=O)[O-])cc(C)c(C)c1[N+](=O)[O-] | inactive
27 | CN(C)NC(=O)CCC(=O)O | inactive
28 | CCOP(=O)(SC(C)CC)N1CCSC1=O (stereo not given) | inactive
29 | COP(=O)(OC)SCn1c(=O)oc2cc(Cl)cnc21 | inactive
30 | CCCSP(=O)(OCC)Oc1ccc(Br)cc1Cl (stereo not given) | inactive
31 | CNc1cnn(-c2cccc(C(F)(F)F)c2)c(=O)c1Cl | inactive
32 | CC(C)N(C(=O)SCC(Cl)=C(Cl)Cl)C(C)C | inactive
33 | C[N+]1(C)CCCCC1 | inactive
34 | CCCCOC(=O)c1ccccc1C(=O)O | inactive

Each compound was assayed against Nuclear respiratory factor 1 (Homo sapiens) (UniProt Q16656) (assay: ATG_NRF1_CIS: Attagene CIS-FACTORIAL HepG2 Assay for human Nuclear Respiratory Factor 1 (NRF1) Orphan Gene (AID 2282987)). Conditions: HepG2 NRF1 cis-element reporter, Attagene multiplex; actives raise or lower the signal.
Outline: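 Cells (HepG2, transient MRTU transfection) are exposed to compound for 24 h, then RNA isolated and reporter mRNA amplified and fluorescently labelled. Fragments are separated by capillary electrophoresis; signal change is fitted bidirectionally relative to DMSO.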

Nuclear respiratory factor 1 (Homo sapiens), sequence (Q16656 whole entry, looked up, the tested form may be a part): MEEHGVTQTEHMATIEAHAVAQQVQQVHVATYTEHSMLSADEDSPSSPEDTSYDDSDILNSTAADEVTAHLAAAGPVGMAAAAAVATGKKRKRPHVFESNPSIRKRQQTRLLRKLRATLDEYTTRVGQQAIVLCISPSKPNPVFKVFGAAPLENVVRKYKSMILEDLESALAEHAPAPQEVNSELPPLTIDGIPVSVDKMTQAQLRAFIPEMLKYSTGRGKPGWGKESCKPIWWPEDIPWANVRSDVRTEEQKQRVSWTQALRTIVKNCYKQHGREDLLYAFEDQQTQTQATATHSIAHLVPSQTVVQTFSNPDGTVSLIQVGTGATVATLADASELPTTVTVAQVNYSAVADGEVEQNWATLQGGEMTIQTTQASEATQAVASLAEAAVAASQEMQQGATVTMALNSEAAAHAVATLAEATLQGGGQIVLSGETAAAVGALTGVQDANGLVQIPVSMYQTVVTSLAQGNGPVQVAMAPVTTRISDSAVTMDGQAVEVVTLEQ

Row | Structure (SMILES) | outcome | AC50
35 | CCc1cnc(C2=NC(C)(C(C)C)C(=O)N2)c(C(=O)O)c1 (stereo not given) | inactive | 
36 | CSc1nnc(C(C)(C)C)c(=O)n1N | inactive | 
37 | CC(C)[C@H](C(=O)O[C@H](C#N)c1cccc(Oc2ccccc2)c1)c1ccc(Cl)cc1 | inactive | 
38 | S=C1NCCN1 | inactive | 
39 | O=c1ccc(=O)[nH][nH]1 | inactive | 
40 | COP(=O)(NC(C)=O)SC (stereo not given) | inactive | 
41 | CCOP(=S)(OCC)Oc1cc(C)nc(C(C)C)n1 | inactive | 
42 | CCOC(=O)CC(SP(=O)(OC)OC)C(=O)OCC (stereo not given) | inactive | 
43 | CC(Oc1cccc(Cl)c1)C(=O)O (stereo not given) | inactive | 
44 | CCOP(=S)(OCC)SCCSCC | inactive | 
45 | CSc1nc(NC(C)C)nc(NC(C)C)n1 | inactive | 
46 | CCC(CC)Nc1c([N+](=O)[O-])cc(C)c(C)c1[N+](=O)[O-] | inactive | 
47 | CON=C(C(=O)OC)c1ccccc1CON=C(C)c1cccc(C(F)(F)F)c1 | inactive | 
48 | CNC(=O)Oc1cccc2c1OC(C)(C)O2 | inactive | 
49 | CN(C)NC(=O)CCC(=O)O | inactive | 
50 | Cc1cc(C2CC2)nc(Nc2ccccc2)n1 |  | 76 µM (active)

Row | Structure (SMILES) | outcome | AC50
51 | C#CC(C)(C)NC(=O)c1cc(Cl)cc(Cl)c1 | inactive | 
52 | CC(=NC#N)N(C)Cc1ccc(Cl)nc1 | inactive | 
53 | CCOP(=S)(OCC)Oc1ccc([N+](=O)[O-])cc1 | inactive | 
54 | O=C(O)c1cc(Oc2ccc(C(F)(F)F)cc2Cl)ccc1[N+](=O)[O-] | inactive | 
55 | CCCOc1nn(C(=O)NS(=O)(=O)c2ccccc2C(=O)OC)c(=O)n1C | inactive | 
56 | CCOP(=O)(SC(C)CC)N1CCSC1=O (stereo not given) | inactive | 
57 | COP(=O)(OC)SCn1c(=O)oc2cc(Cl)cnc21 | inactive | 
58 | CCCSP(=O)(OCC)Oc1ccc(Br)cc1Cl (stereo not given) | inactive | 
59 | CCc1cccc(CC)c1N(COC)C(=O)CCl | inactive | 
60 | FC(F)C(F)(F)OCC(Cn1cncn1)c1ccc(Cl)cc1Cl (stereo not given) |  | 39.5 µM (active)
61 | C[Si](Cn1cncn1)(c1ccc(F)cc1)c1ccc(F)cc1 |  | 73.7 µM (active)
62 | CNc1cnn(-c2cccc(C(F)(F)F)c2)c(=O)c1Cl | inactive | 
63 | CN(C)C(=O)Nc1cccc(C(F)(F)F)c1 | inactive | 
64 | CC(C)N(C(=O)SCC(Cl)=C(Cl)Cl)C(C)C | inactive | 
65 | CCNc1nc(Cl)nc(NC(C)(C)C#N)n1 | inactive | 
